Compound activity from PubChem.
PREPL inh = PREPL enzyme inhibitors, primary screen, biochemical, fluorescence polarization; Prolyl endopeptidase-like (Homo sapiens), Q4J6C6; recombinant PREPL, fluorescence polarization activity-based probe; inhibition, % at 5.96 µM; actives 0.68% (n = 320,000); in the data active = inhibition above about 43%
CHT PAM = CHT positive allosteric modulators, primary screen, cell-based, membrane potential dye, choline EC20; High affinity choline transporter 1 (Homo sapiens), Q9GZV3; CHT-expressing cells; active compounds read high; LV-AA mutant CHT in HEK293 cells; B-score at 10 µM; actives 0.49% (n = 310,000); AID 488977, 2010;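 active = initial fluorescence not abnormally high and integrated response B-score, plate-corrected, over 3 SD above library mean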
Target sequence (Q9GZV3 whole entry, looked up): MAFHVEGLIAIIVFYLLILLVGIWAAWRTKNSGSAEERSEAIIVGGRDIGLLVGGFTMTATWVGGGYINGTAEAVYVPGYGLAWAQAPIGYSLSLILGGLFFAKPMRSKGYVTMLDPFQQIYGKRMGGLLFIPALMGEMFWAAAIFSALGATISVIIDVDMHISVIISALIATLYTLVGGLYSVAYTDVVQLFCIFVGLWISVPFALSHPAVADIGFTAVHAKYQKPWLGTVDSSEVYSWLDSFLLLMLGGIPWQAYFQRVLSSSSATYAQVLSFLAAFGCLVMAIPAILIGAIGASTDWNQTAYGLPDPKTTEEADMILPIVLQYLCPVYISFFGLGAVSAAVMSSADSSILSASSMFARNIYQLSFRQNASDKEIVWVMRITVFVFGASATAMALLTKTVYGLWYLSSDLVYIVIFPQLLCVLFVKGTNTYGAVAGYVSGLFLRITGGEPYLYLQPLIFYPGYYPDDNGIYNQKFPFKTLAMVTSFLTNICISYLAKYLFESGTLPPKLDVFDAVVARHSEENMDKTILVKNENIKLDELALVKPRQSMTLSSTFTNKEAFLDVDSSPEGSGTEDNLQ
CHT block = inhibitors of human choline transporter CHT; High affinity choline transporter 1 (Homo sapiens), Q9GZV3; CHT-expressing cells, membrane potential dye, choline response; active compounds read low; B-score at 10 µM; actives 0.86% (n = 310,000); AID 488975, 2010;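 active = B-score over 3 SD under the library average, and starting fluorescence ratio not unusually high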;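 also: choline stimulus applied at its EC90 after an EC20 pre-addition; B-score computed on integrated fluorescence ratio after choline addition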
AI-2 QS mod = Vibrio harveyi AI-2 quorum sensing modulators, primary screen, JMH597 strain, luminescence/OD600 ratio. AID 2094, 2009. actives 0.4% (n = 300,000). activity change, % at 7.5 µM. Vibrio harveyi JMH597 AI-2 luminescence/OD600 ratio, 9 h; active compounds read low; strain lacks LuxN and CqsS sensors; 0 = neutral-control median; in the data active = activity change below about -75%, passing the limit was not always enough;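 also: luminescence divided by OD600 gain over 9 h not by final OD600 alone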
ALR inh = inhibitors of human ALR sulfhydryl oxidase, primary screen, biochemical, H2O2 detection, HRP-luminol luminescence, single point | actives 3.8% (n = 290,000) | purified ALR, DTT oxidation | AID 485317, 2010 | FAD-linked sulfhydryl oxidase ALR (Homo sapiens), P55789 | inhibition, % (no concentration beside the values);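 active = mean replicate inhibition above about 79%, with every replicate also reaching it, limit read from the data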
Large screens that a line does not name were inactive. A selection: hits, their analogues and other compounds. The true share with any hit is near 5%.

COc1ccc(-c2c(-c3cc(OC)cc(OC)c3)n(C)c3ccc(-c4cc(F)cc(OC)c4)cc23)cc1	none (no result: CHT PAM, CHT block, AI-2 QS mod)
CN1c2ccccc2C(C)(C)[C@]12C=Cc1cc(O)ccc1O2	ALR inh 88
O=C(CNC(=O)c1cccc(F)c1)NC1CC1	none (no result: CHT PAM, CHT block, AI-2 QS mod)
CS(=O)(=O)c1ccc(C(=O)Nc2cccc(-c3nc4ccccc4[nH]3)c2)cc1	ALR inh 99
CC(C)CSC1=NSC2=NC(=O)/C(=C\c3cccs3)C(=N)N12	none
CCCCn1nc(NS(=O)(=O)c2cccc3nonc23)c2cc3cccc(C)c3nc21	ALR inh 98
Cc1ccc(NC2CCCN(C(=O)c3ccnc(Cl)c3)C2)cc1C (centres undefined)	ALR inh 96
COc1ccc(SC[C@H](Cc2ccccc2)N2CC[C@@H](O)CCC2=O)cc1	none (no result: CHT PAM, CHT block, AI-2 QS mod)
Cc1ccc(NC2c3ncccc3C(=O)N2Cc2ccc(F)cc2)cc1 (centres undefined)	ALR inh 97
CC(C)Cn1nc(NS(=O)(=O)c2cccc3nonc23)c2cc3ccccc3nc21	ALR inh 97
CCCCn1c(N)c(N(CC(C)C)C(=O)C2CCN(S(=O)(=O)c3ccc(F)cc3)CC2)c(=O)[nH]c1=O	none (no result: PREPL inh)
CCOc1cc(-c2cc(-c3ccc(C)cc3)nc(N)c2C#N)ccc1O	none
Cc1cccc(NNC(=O)C(=O)NNc2cccc(C)c2)c1	ALR inh 98.3
COc1ccc(Cc2nc3ccccc3n2CC(=O)N/N=C/c2ccc(O)cc2)cc1OC	ALR inh 100
O=C(O)CSc1nc2ccccc2[nH]1	none
CCCOC(=O)C1=C(C)N(C)C(=O)NC1c1cc2c(cc1[N+](=O)[O-])OCO2 (centres undefined)	none
CCn1c(SCC(=O)Nc2ccc3c(c2)OCO3)nnc1C1CC1	none (no result: AI-2 QS mod)
O=C(c1ccc(Cn2cnnn2)cc1)N1CCCC(Nc2ccc(F)c(F)c2)C1 (centres undefined)	none
COc1ccccc1CN1CC(C(=O)NC2(c3ccccc3)CC2)CCC1=O (centres undefined)	none
C/C(=C1/SC(=S)N(CCC(=O)O)C1=O)c1ccc(O)cc1	ALR inh 98
c1ccc(Nc2nc(Nc3ccccc3)nc(N3CCNCC3)n2)cc1	none
CCOC(=O)C1CCN(C(=O)COc2ccc(S(=O)(=O)N3CCOCC3)cc2C)CC1	none
O=[N+]([O-])c1cccc(-c2n[nH]c(=S)n2-c2ccc(Br)cc2)c1	ALR inh 95
N/C(=N\O)c1ccccc1N1CCCCC1	ALR inh 89.9
CC(=O)/C(=N/Nc1cccc(Cl)c1)N1CCOCC1	ALR inh 98
O=C1COc2ccc(S(=O)(=O)CCC(=O)NC3CCCCC3)cc2N1	none
CS(=O)(=O)Cc1ccc(C(=O)Nc2cccc(-c3nc4ccccc4[nH]3)c2)cc1	none
COc1ccc(OC)c(C2C(C#N)=C(N)Oc3cc(N)ccc32)c1 (centres undefined)	ALR inh 99
COc1cc(/C=N/N2C(=O)C3C4C=CC(CC4)C3C2=O)ccc1O (centres undefined)	ALR inh 90
COc1cc(/C=N/N=C/c2c[nH]c(=O)c(C#N)c2Nc2ccccc2)ccc1O	ALR inh 78.4
Cn1c(Cc2cccc3ccccc23)nnc1SCc1ccc([N+](=O)[O-])cc1	none
Cc1c(O[C@@H]2O[C@H](CO)[C@@H](O)[C@H](O)[C@H]2O)c(CO)c(O[C@@H]2O[C@H](CO)[C@@H](O)[C@H](O)[C@H]2O)c2c1O[C@@H](c1ccccc1)C[C@@H]2O	none (no result: CHT PAM, CHT block, AI-2 QS mod)
Cc1ccc(-n2c(-c3ccc(Cl)cc3)n[nH]c2=S)c(C)c1	ALR inh 87
O=c1c2ccccc2nc(COc2ccccc2)n1/N=C/c1ccc(O)cc1O	ALR inh 77
O=C(NCc1ccccn1)c1cccc(NS(=O)(=O)c2ccccc2)c1	none (no result: AI-2 QS mod)
CC(=O)Nc1ccc(NC(C)=O)s1	ALR inh 87.0
Cc1noc(NS(=O)(=O)c2ccc(NC(=O)CCn3c(=O)oc4ccccc43)cc2)c1C	none
Cc1ccc(CN2CCN(Cc3ccc(Oc4ncccn4)cc3)CC2CCO)cc1 (centres undefined)	none
CCN(c1ccccc1)S(=O)(=O)c1ccc(OC)c(NC(=O)Cn2cnc3c2c(=O)n(C)c(=O)n3C)c1	none
Cc1ccccc1NC(=O)c1cc2c(=O)n3cccc(C)c3nc2s1	none (no result: ALR inh)
O=C(NCc1nnc(SCC(=O)N2CCOCC2)o1)c1ccccc1F	none
O=C(CSc1n[nH]c(-c2cccnc2)n1)Nc1ccccc1	none
O=C(Nc1ccc2c(c1)nc1n2CCSC1)c1ccccc1	ALR inh 99
CC(=O)Nc1ccc(NC(=O)COC(=O)CCCc2c[nH]c3ccccc23)cc1	ALR inh 94
COc1ccc(/C(C)=C2\SC(=S)N(CCC(=O)O)C2=O)cc1	none
COc1ccc(OC)c(C2CC(=O)N3CN(c4ccccc4F)CSC3=C2C#N)c1 (centres undefined)	ALR inh 79
Cc1cccc(-c2nnc(SCC(=O)N3CCCC3)o2)c1	none
CSc1ccccc1OCc1cc(C(=O)N(C)C2CCCc3ccccc32)no1 (centres undefined)	none
COc1ccc(NC2CCCN(C(=O)Cn3ccc(C)n3)C2)cc1OC (centres undefined)	ALR inh 99
O=C(O)COc1ccc(Nc2ccccc2)cc1	ALR inh 99
CCOC(=O)C1CCCN(C(=S)Nc2ccc(Nc3ccccc3)cc2)C1 (centres undefined)	ALR inh 97
O=C1[C@@H]2C(c3ccccc3Cl)=NO[C@@H]2C(=O)N1Cc1ccccc1	none
CC(=O)NS(=O)(=O)c1ccc2c(c1)C(=O)c1cc(S(=O)(=O)NC(C)=O)ccc1-2	none
CCOc1cc(CNc2ncc(-c3ccc(OC)cc3)n2C)ccc1O	ALR inh 78
CCOc1cccc(/C=N/NC(=O)c2ccc3c(c2)OCCO3)c1O	ALR inh 90
O=C(c1c(O)cc(O)cc1O)C1c2c(cc(O)c3c2O[C@H](c2ccc(O)cc2)[C@@H](O)C3)OC1c1ccc(O)cc1 (some centres undefined)	ALR inh 99 (no result: CHT PAM, CHT block, AI-2 QS mod)
Cc1cc(N2CCCC2)ccc1NC(=O)CN1C(=O)NC2(CCCCC2)C1=O	ALR inh 93
CCn1nc(NS(=O)(=O)c2cccc3nonc23)c2cc3ccc(C)cc3nc21	ALR inh 91
CCOc1ccc(-c2nc(CSCC(=O)NC3CCCc4ccccc43)c(C)o2)cc1 (centres undefined)	ALR inh 96
CN(C)N1C(=O)CC(NNC(=O)c2ccncc2)C1=O (centres undefined)	ALR inh 86
O=C(NN=C1CCCC1)c1ccc(O)cc1	none
Oc1c(CN2CCc3ccccc3C2)cc(Cl)c2cccnc12	AI-2 QS mod -89
COc1ccc(CCNC(=O)Cc2ccc(NC3=NC4CS(=O)(=O)CC4S3)cc2)c(OC)c1 (centres undefined)	none
O=C1N(Cc2cccc(Cl)c2)C[C@@H]2C[C@@H](c3ccccn3)N3CCC[C@@]123	none
CC(=O)NC1C(=O)N=C(SCC(=O)Nc2cccc(Cl)c2)NC1=O (centres undefined)	ALR inh 99
O=c1n(CCCN2CCN(c3cccc(Cl)c3)CC2)nc2ccccn12	ALR inh 93.2
Cc1noc(NS(=O)(=O)c2ccc(NC(=O)CSc3ncccn3)cc2)c1C	ALR inh 98
Cc1oc(-c2ccccc2Cl)nc1CS(=O)(=O)CC(=O)NC1CCCC1	ALR inh 98
O=C(N/N=C/c1ccc(O)c(O)c1O)/C(=C/c1ccc([N+](=O)[O-])cc1)NC(=O)c1ccccc1	ALR inh 90.7
